This is a sample that favours compounds with a hit; in the whole collection about 3.4% have one here.
ADAM10 inh = inhibits human ADAM10 | recombinant ADAM10, EDANS/DABCYL FRET peptide cleavage, 3 h | inhibition, % at 7 µM | actives 0.62% (n = 370,000) | AID 720582;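 active = inhibition above a per-campaign cutoff equal to the mean of compounds falling between control-based bounds plus 3 SD, cut at about 20% in these data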;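 also: 0% = DMSO wells while the 100% control is not disclosed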
proKLK7 act = activates the human kallikrein-7 zymogen; activation, % at 7 µM; P49862; actives 0.9% (n = 370,000); purified proKLK7, EDANS-DABCYL substrate fluorescence; 100% is mature enzyme control, 0% vehicle;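 active = activation above the mean of all tested compounds plus 3 SD, computed per campaign excluding outliers beyond control limits, cut at about 13% in these data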
PLCb3 inh = PLC-beta3 (human) inhibition, primary screen; Q01970; Purified PLC-beta3, fluorogenic substrate, fluorescence; inhibition, % at 12.2 µM; actives 0.18% (n = 370,000); AID 720704; in the data active = inhibition above about 11%;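 also: 0% = median of compound wells on plate and 100% = full blocker control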
Target sequence (Q01970 whole entry, looked up): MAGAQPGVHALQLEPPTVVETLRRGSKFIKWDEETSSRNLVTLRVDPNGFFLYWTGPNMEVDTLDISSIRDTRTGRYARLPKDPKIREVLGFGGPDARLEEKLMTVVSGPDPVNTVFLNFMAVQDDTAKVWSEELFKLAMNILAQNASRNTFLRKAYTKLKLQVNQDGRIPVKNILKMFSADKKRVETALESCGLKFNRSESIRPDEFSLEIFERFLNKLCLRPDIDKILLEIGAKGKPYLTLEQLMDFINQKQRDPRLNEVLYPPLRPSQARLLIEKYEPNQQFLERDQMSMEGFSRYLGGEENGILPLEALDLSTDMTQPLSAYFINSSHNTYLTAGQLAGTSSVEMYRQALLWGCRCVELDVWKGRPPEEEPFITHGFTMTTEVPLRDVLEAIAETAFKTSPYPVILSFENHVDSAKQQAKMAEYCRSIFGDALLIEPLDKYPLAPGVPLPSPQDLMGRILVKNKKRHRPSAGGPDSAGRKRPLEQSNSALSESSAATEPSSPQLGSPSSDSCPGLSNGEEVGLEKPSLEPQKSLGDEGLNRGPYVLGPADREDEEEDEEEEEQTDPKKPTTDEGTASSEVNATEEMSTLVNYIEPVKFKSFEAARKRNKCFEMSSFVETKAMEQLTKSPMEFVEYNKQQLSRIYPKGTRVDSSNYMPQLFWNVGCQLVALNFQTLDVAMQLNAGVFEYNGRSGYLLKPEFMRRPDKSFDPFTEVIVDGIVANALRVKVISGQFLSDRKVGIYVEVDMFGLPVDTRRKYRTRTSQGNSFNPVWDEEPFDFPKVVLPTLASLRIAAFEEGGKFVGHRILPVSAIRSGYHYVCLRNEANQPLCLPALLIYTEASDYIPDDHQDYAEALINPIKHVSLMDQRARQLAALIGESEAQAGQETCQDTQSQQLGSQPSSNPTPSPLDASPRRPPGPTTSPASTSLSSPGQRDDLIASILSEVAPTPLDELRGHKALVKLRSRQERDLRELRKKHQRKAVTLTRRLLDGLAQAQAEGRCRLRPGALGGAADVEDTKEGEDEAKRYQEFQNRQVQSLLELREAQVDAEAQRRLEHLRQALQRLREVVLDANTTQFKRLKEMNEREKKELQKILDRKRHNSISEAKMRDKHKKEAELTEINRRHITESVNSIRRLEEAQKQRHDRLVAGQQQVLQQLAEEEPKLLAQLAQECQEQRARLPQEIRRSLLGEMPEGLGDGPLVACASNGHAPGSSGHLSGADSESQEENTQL
PLCg1 inh = blocks human PLC-gamma1 enzyme activity. purified PLC-gamma1, fluorogenic substrate, fluorescence. inhibition, % at 12.2 µM. P19174. AID 720700. actives 0.84% (n = 370,000); in the data active = inhibition above about 9.5%
ADAM17 inh = inhibits human ADAM17. P78536. recombinant ADAM17, EDANS/DABCYL FRET peptide cleavage. inhibition, % at 6.95 µM. actives 0.83% (n = 370,000);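 active = inhibition above the mean of compounds lying between control limits plus 3 SD, set per campaign, cut at about 8.5% in these data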;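 also: 0% = DMSO-only wells as the low control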
HGIII-sPLA2 inh = Blocks human group III sPLA2 activity. Q9NZ20. QFRET BODIPY PC-A2 liposome hydrolysis, fluorescence. inhibition, % at 12.2 µM. actives 0.56% (n = 370,000). AID 743126;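 active = inhibition above mean plus 3 SD of compounds lying within the high and low control bounds, cut at about 19% in these data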;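 also: 0% = median of test compound wells and 100% = no enzyme DMSO wells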
* = called active by the depositor; i = inactive; · = no result shown.

SMILES	ADAM10 inh	proKLK7 act	PLCb3 inh	PLCg1 inh	ADAM17 inh	HGIII-sPLA2 inh
CC1=NN(c2ccc(F)cc2)C(=O)C1C(c1cccc(O)c1)c1c(C)[nH]n(-c2ccc(F)cc2)c1=O (stereo not given)	8.2	0.5	12.2*	18.2*	3.0	-1.2
Cn1c(SCc2c(Cl)cccc2Cl)nnc1-c1cccs1	9.8	0.7	-4.5	11.2*	1.9	0.5
COc1ccccc1CNC(=O)N1CCN(Cc2nc3ccccc3c(=O)[nH]2)CC1	-4.4	-0.3	-0.4	-2.0	5.6	4.7
CCOC(=O)Cn1cc(CN2C(C(=O)OC)CN(CCO)CCS2(=O)=O)nn1 (stereo not given)	1.3	0.5	1.2	0.8	-3.0	5.1
COc1ccc(CCN(C)C2CCCN(C(=O)CCSC)C2)cc1OC (stereo not given)	1.5	-0.8	-3.6	1.7	0.7	-1.9
Cc1ccc(C2=CCN(C)C(=O)N2c2ccccc2)cc1	-3.1	0.6	-3.6	-2.0	-1.9	8.7
Cc1ccc(-c2cc(C(=O)Nc3ccc(S(=O)(=O)Nc4nccs4)cc3)c3ccccc3n2)c(C)c1	40.4*	0.0	3.9	-14.1	20.2*	-38.9
O=C(COC(=O)c1ccccc1[N+](=O)[O-])NCCCc1ccccc1	-8.6	0.3	-7.9	0.6	-4.8	-0.2
Cc1oc2c(C)c(O)ccc2c(=O)c1-c1nncn1-c1ccccc1	-34.6	-1.1	-121.3	-86.0	-9.7	-2.1
c1csc(-c2nc3c4ccccc4c4ccccc4c3[nH]2)c1	i	18.4*	-197.1	-153.9	-156.0	-29.7
CNc1ccc2ncc(-c3ccc(OC)c(OC)c3)n2n1	i	45.0*	i	i	-218.1	2.7
COc1ccc(N2CSC3=C(C#N)C(c4cccs4)CC(=O)N3C2)cc1 (stereo not given)	4.2	-0.1	0.5	9.9*	-3.2	8.7
CCO[C@@H]1OC(C(=O)N2CCCCCCC2)=C[C@H](c2ccc(C(F)(F)F)cc2)[C@H]1CCCO	8.3	-0.5	3.6	6.6	2.8	-0.9
O=C(NNC(=S)Nc1ccc(F)c(Cl)c1)c1ccccc1Br	11.5	0.5	-0.6	-1.6	6.3	25.7*
Cc1ccc(CS(=O)Cc2ccc(C(=O)NCc3ccccc3Cl)o2)cc1 (stereo not given)	-6.1	0.0	-9.6	1.7	3.0	-7.0
CC(C)CC(c1nnnn1Cc1cccs1)N1CCN(c2nc3ccccc3s2)CC1 (stereo not given)	5.7	0.4	9.6	9.9*	5.0	10.5
NC(=O)C1CCN(c2nc(-c3ccc4c(c3)CCO4)cs2)CC1	3.5	·	1.9	2.9	-0.2	6.1
Cc1ccc(C(=O)Nc2ccc(Oc3ccc(C(=O)O)c(C(=O)O)c3)cc2)cc1C	7.0	-0.1	3.9	10.9*	1.2	3.0
CC(C)Nc1ccc(C(CC(N)=O)NC(=O)c2ccc(Br)cc2)cc1[N+](=O)[O-] (stereo not given)	12.8	0.7	8.4	4.9	1.2	7.8
Cc1ccc(NC(=S)c2nc3ccccc3[nH]2)c(C)c1	5.6	0.0	2.2	6.1	8.9*	31.2*
COCC(=O)N[C@H]1C[C@@H]2O[C@@H](CO)CC[C@@H]2O[C@@H]1CCc1ccc(-c2ccccc2)cc1	-4.1	-0.1	-0.8	1.6	-4.4	-7.4
CC1CCCCC12NC(=O)N(CC(=O)Nc1ccc(Cl)c(S(=O)(=O)N3CCOCC3)c1)C2=O (stereo not given)	1.6	-0.4	-7.6	-0.2	-2.4	-5.3
COc1cc2cc(CN(Cc3nnnn3Cc3ccco3)C3CCCCC3)c(=O)[nH]c2cc1OC	-330.6	12.8*	-318.9	-283.7	-93.7	-11.3
O=C(Nc1cccc(O)c1)C1CC(c2c(F)cccc2Cl)=NO1 (stereo not given)	1.9	-0.6	-5.2	-1.2	-5.3	-2.0
CC(NO)/C(=N\O)c1cccs1 (stereo not given)	-8.0	-0.4	-4.2	3.5	-2.8	23.6*
C=CCn1c(SCc2ccc(C(=O)Nc3nccs3)cc2)nnc1-c1ccc(C)c(Cl)c1	7.7	-0.8	1.4	-0.4	8.8*	-22.7
O=C(OCc1cn(Cc2c(F)cccc2F)nn1)N1CCOCC1	-6.8	-0.1	1.6	2.6	-4.7	5.7
Cn1c(C(=O)N2CCN(C(=O)c3ccco3)CC2)cc2c(=O)n3ccccc3nc21	i	45.8*	i	i	i	9.3
O=C(c1ccccc1)c1ccccc1	-3.5	0.2	10.7*	9.5	4.3	10.5

Compound activity as filed in PubChem BioAssay.
